Screens as filed in PubChem.
Gli-Sufu antag = antagonists of Gli-Sufu signaling; Sufu-KO-LIGHT fibroblasts, Gli luciferase reporter luminescence; inhibition, % at 5 µM; 0.74% of 340,000 active; AID 588413;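 active means inhibition above about 55%, limit read from the data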;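 further: 0% = DMSO-treated cells and 100% = wells with medium but no cells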
Jurkat NFkB inh = lowers PMA/ionomycin-induced NF-kB signal in Jurkat cells; PMA/ionomycin-induced NF-kB luciferase reporter, luminescence; inhibition, % at 4 µM; 0.53% of 330,000 active; AID 435003; in the data active means inhibition above about 50%
Mdm2 MdmX PPI = inhibitors of human Mdm2/MdmX interaction; O15151+Q00987; 3% of 330,000 active; inhibition, % at 8 µM; AID 485346; SaOS-2 split-luciferase Mdm2/MdmX complementation, luminescence;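 active means inhibition of at least 50% at 8 µM in the primary screen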
Target sequence (O15151 whole entry, looked up): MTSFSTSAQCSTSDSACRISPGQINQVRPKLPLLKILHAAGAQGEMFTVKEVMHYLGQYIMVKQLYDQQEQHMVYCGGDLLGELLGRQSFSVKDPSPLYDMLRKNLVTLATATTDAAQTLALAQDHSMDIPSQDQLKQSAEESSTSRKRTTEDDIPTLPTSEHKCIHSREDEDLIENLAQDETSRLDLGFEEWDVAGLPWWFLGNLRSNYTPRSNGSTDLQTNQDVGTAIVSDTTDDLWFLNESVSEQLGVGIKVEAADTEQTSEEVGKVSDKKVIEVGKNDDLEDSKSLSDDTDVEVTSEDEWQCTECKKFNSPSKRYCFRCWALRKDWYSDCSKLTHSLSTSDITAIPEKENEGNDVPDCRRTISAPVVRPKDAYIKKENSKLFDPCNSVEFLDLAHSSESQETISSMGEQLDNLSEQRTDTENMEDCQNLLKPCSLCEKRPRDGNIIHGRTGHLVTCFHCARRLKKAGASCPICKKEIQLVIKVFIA
Target sequence (Q00987 whole entry, looked up): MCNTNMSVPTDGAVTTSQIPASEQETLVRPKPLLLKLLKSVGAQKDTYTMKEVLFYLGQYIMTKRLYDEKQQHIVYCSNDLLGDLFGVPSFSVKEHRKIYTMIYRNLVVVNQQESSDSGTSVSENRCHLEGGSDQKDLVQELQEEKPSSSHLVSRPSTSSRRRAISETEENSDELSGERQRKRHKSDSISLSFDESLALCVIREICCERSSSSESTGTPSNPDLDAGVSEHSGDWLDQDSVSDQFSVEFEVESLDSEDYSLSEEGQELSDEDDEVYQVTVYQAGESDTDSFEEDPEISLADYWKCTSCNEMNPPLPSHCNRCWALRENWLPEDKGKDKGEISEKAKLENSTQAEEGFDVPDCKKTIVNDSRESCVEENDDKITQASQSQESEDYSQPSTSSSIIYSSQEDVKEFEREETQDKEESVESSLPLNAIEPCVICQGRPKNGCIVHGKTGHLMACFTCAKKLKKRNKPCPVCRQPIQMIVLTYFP
697 NFkB inh = inhibitors of the PMA/ionomycin-induced NF-kB reporter in 697 B cells; AID 435022; inhibition, % at 4 µM; 697 B-cell NF-kB luciferase reporter, 16 h; 0.33% of 330,000 active; in the data active means inhibition above about 35%
Beta cell apopt = blocks beta cell apoptosis; INS-1E cytokine-induced death, ATP luminescence, 48 h; percent of positive-control rescue, neutral wells zero; protection from apoptosis, % (concentration not given with the values); AID 435005; 0.8% of 300,000 active;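 active means Every replicate reaches about 75%, or at least half do and their mean reaches it too, limit read from the data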;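 further: 0% = cytokine-treated negative control wells and 100% = positive control rescue; higher means more ATP so stronger rescue from cytokine killing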
Jurkat NFkB conf = lowers PMA/ionomycin-induced NF-kB signal in Jurkat cells. inhibition, % at 4 µM. shares compounds with Jurkat NFkB inh. 27% of 2,700 active. Jurkat NF-kB luciferase, 16 h. AID 435020;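 active means inhibition reaching about 45% at 4 µM in either replicate, limit read from the data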;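 further: plate controls were PMA/ionomycin stimulated DMSO wells for no effect and unstimulated DMSO wells for full effect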
Starred values were filed as active, the others as inactive; nt = no result shown. Compounds with a hit are over-represented: about 4% of the library has one in this group of screens.

SMILES	Gli-Sufu antag	Jurkat NFkB inh	Mdm2 MdmX PPI	697 NFkB inh	Beta cell apopt	Jurkat NFkB conf
COc1ccc(-n2cc(-c3ccc(Cl)cc3)[nH]c2=S)cc1	-46	-89	-31	-115	0	nt
O=C(COC(=O)/C=C/c1ccc(F)cc1)NC1CCS(=O)(=O)C1 (configuration not stated)	-1	0	-23	3	nt	nt
CCCOc1ccc(C(=O)C(CN2CCCC2)c2ccccc2)cc1 (configuration not stated)	4	nt	nt	nt	0	nt
Cc1cc2nnc(SCC(=O)NCc3ccco3)n2c2ccccc12	-7	58*	43	-20	5	11
COc1ccc(NC(=O)Cn2c3ccccc3c3nc4n(c(=O)c32)CCS4)cc1OC	5	-9	10	7	-2	nt
O=P(NC1CCCCC1)(c1ccccc1)c1ccccc1	8	nt	nt	nt	nt	nt
COc1ccc(NC(=O)C(=O)NCCC2CCCCN2S(=O)(=O)c2ccc(F)cc2)cc1 (configuration not stated)	18	60*	25	-39	-3	23
COc1ccc(C)cc1NC(=O)CSc1ccc(-c2sc(C)nc2C)nn1	23	51*	22	-33	8	10
COc1ccc(C2c3ccc(O)cc3Oc3ncn(CCN4CCOCC4)c(=N)c32)cc1OC (configuration not stated)	2	11	16	10	-4	nt
COc1cc(C2Nc3ccccc3NC3=C2C(=O)CC(C)(C)C3)cc(OC)c1OC(C)=O (configuration not stated)	-6	3	-29	12	-7	nt
COC(=O)c1c(NC(=O)Cc2cccs2)sc2c1CCC(C)C2 (configuration not stated)	-31	-52	-9	-58	0	nt
Cc1nc(-c2ccc(NC(=O)c3ccccc3)cc2)cs1	-154	-195	-179	-85	-4	-125
COC(=O)c1cc(-c2ccc3c(c2)OCO3)nc2ccccc12	-9	3	3	-5	5	nt
COc1cccc2sc(Nc3nnc(-c4cccs4)o3)nc12	23	-45	20	-166	68	nt
CC(Oc1ccc(Br)cc1Cl)C(=O)Nc1ccncc1 (configuration not stated)	8	53*	31	9	nt	37
COCCN(Cc1ccccc1)C(=O)C1CCN(S(=O)(=O)c2ccc3c(c2)OCCO3)CC1	-10	7	6	12	-5	nt
O=C(Nc1ccccc1)c1cc2ccc3ccccc3c2s1	-71	-151	-45	12	0	-65
CC(C)(C)[C@H]1COC(=O)CC/C=C\C[C@H](CC(=O)N(CCO)Cc2ccccc2)C(=O)N1	-18	-11	-10	4	3	nt
COc1cc(NC(=S)N2CCN(C(=O)C3CCCO3)CC2)c(OC)cc1Cl (configuration not stated)	-2	6	-16	13	0	nt
CSCCC(=O)N(C)CC1CCCN(CCc2cccc(C(F)(F)F)c2)C1 (configuration not stated)	22	6	-13	-2	nt	nt
COC(=O)[C@]1(CC(C)C)N[C@H](c2ccc(-c3cccc(Cl)c3)cc2)[C@@H]2C(=O)N(C)C(=O)[C@@H]21	2	9	42	21	26	nt
Cc1noc(C)c1C(=O)N1CCCC(C(=O)c2cccc(OC(C)C)c2)C1 (configuration not stated)	8	-7	-9	-4	-6	nt
Cc1ccc(OCc2ccc(-c3ccccc3)cc2)c([N+](=O)[O-])n1	15	-18	-17	-16	1	nt
CCN(CC(=O)Nc1cc(Cl)ccc1C)C(=O)CCc1nc2ccccc2c(=O)[nH]1	2	-4	8	14	-4	nt
N#CCC(=O)N1CC2(CC(c3cccc(NC(=O)COc4ccc(Cl)cc4)c3)=NO2)C[C@@H]1C(N)=O (some centres not stated)	-20	-23	-7	-92	0	nt
SMILES	Gli-Sufu antag	Jurkat NFkB inh	Mdm2 MdmX PPI	697 NFkB inh	Beta cell apopt	Jurkat NFkB conf
Cn1c(CCNS(=O)(=O)c2ccccc2)nnc1SCc1cccnc1	-20	7	-5	-3	nt	nt
COc1cc(/C=C2\SC(=S)NC2=O)ccc1OS(=O)(=O)c1ccccc1	nt	-11	0	-13	113*	nt
O=[N+]([O-])c1ccc(S(=O)(=O)NN=Cc2ccc(Cl)c(Cl)c2)cc1	-3	nt	nt	nt	nt	nt
CCCCN1CC(COCc2ccccc2)Oc2cc(Br)ccc2S1(=O)=O (configuration not stated)	10	nt	nt	nt	nt	nt
COc1ccc(-c2cc(C(F)(F)F)n3nc(N)nc3n2)cc1	-5	-11	-17	-9	1	nt
Cc1cccc(NC(=O)c2cc(-c3ccccn3)nc3ccccc23)c1C	-14	-2	7	-2	nt	nt
O=C(COC(=O)c1ccc([N+](=O)[O-])o1)NCc1ccc2c(c1)OCO2	-6	-7	4	-1	-1	nt
CNC(=O)COc1ccccc1C(=O)Nc1ccc2c(c1)oc1ccccc12	33	-14	12	31	7	nt
CC1=NNC(=O)/C1=C\c1cn(-c2ccccc2)nc1-c1ccc(F)cc1	17	nt	nt	nt	nt	nt
O=c1[nH]c(-c2ccccn2)cc2ccccc12	-51	62*	-30	-69	-5	-16
CCCCn1c(C)nc2cc(S(=O)(=O)N3CCOCC3)ccc21	6	0	7	15	-4	nt
CCN(CC)CCNC(=O)c1cc2c(=O)n(CC)c3ccccc3c2s1	43	-66	47	-5	1	nt
COc1ccc(C2=NN(C(C#N)c3ccc(OC)c(OC)c3)C(c3ccccc3)C2)cc1 (configuration not stated)	-36	-155	-11	-224	4	-108
COc1ccc(-c2[nH]ncc2CN2CCCOc3c(cccc3OC)C2)c(OC)c1	25	-9	4	-3	-3	nt
O=C1CCC(C(=O)N2CCc3c(Cl)cccc3C2)CN1CCCN1CCOCC1 (configuration not stated)	12	-2	15	19	2	nt
O=C(CCc1nnc2ccc(NCc3ccco3)nn12)Nc1ccc(F)cc1F	3	4	17	1	-1	nt
COC(=O)c1sc(NC(=O)c2cccc([N+](=O)[O-])c2)c(C(N)=O)c1C	11	3	3	13	6	nt
O=C(CC1S/C(=N/N=C/c2cccs2)NC1=O)Nc1ccc(Cl)cc1 (configuration not stated)	-7	2	34	15	-5	nt
COCCOC(=O)c1[nH]c2c(c1C)C(=O)CC(c1cccs1)C2 (configuration not stated)	5	nt	nt	nt	nt	nt
Cc1noc(C)c1C(=O)Nc1cc(Cl)ccc1N1CCOCC1	46	-7	-12	8	2	nt
O=[N+]([O-])c1ccc(Sc2ccc(Cl)c(Cl)c2)nc1	-3	79*	25	5	6	39
O=C(Nc1ccncc1)c1ccc(Cl)c(S(=O)(=O)N2CCc3ccccc32)c1	1	60*	43	-17	nt	79*
CCOc1ccccc1Nc1cc(C)c2cccc(C)c2n1	0	15	-11	-5	10	nt
N#C/C(=C(/O)c1ccc([N+](=O)[O-])o1)c1nc2ccccc2[nH]1	7	0	39	-24	-4	nt
Cc1cccc(NC(=O)CNC(=O)c2cccc(-n3cccc3)c2)c1C	-8	-4	-8	-19	0	nt
O=C(Nc1ccccc1N1CCCCC1)c1ccc(-c2ccc(Cl)cc2)o1	-6	54*	30	-38	17	12
O=C(CCN1C(=O)/C(=C/c2cccs2)SC1=S)NC1=NCCS1	5	nt	nt	nt	-1	nt
CCOC(=O)C1(Cc2ccc(Cl)cc2)CCN(C(C)Cc2ccc(O)c(OC)c2)CC1 (configuration not stated)	72*	45	10	-21	nt	nt
Cc1cc(C)c(S(C)(=O)=O)c(Oc2cccc(C(F)(F)F)c2)n1	4	15	7	-14	-1	nt
